# Assay results: the supplement of paper PMC8371130
# Counter-ions that a name gives are not always drawn.
# Test system: HL-1
# Assay: relative cell viability (CellTiter-Glo) vs DMSO control (% of DMSO control); higher = more viable cells
# Method in brief: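 In 384-well plates, 1000 HL-1 mouse atrial cardiomyocytes per well were plated with compounds at 40, 200, 1000 or 5000 nM in 0.01% DMSO. Hypoxia at 1% O2 for 48 h began one day later and was followed by 24 h of reoxygenation, with parallel plates held in normoxia. CellTiter-Glo luminescence gave cell viability relative to vehicle-treated control cells.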
# [1] = oxygen condition: hypoxia 48 h (1% O2) + reoxygenation 24 h, 40 nM
# [2] = oxygen condition: hypoxia 48 h (1% O2) + reoxygenation 24 h, 200 nM
# [3] = oxygen condition: hypoxia 48 h (1% O2) + reoxygenation 24 h, 1000 nM
# [4] = oxygen condition: hypoxia 48 h (1% O2) + reoxygenation 24 h, 5000 nM
# [5] = oxygen condition: normoxia 72 h, 40 nM
# [6] = oxygen condition: normoxia 72 h, 200 nM
# [7] = oxygen condition: normoxia 72 h, 1000 nM
# [8] = oxygen condition: normoxia 72 h, 5000 nM
SMILES,relative cell viability [1],relative cell viability [2],relative cell viability [3],relative cell viability [4],relative cell viability [5],relative cell viability [6],relative cell viability [7],relative cell viability [8]
CC(C)[C@H](N)C(=O)OCC(CO)OCn1cnc2c(=O)nc(N)[nH]c21 (stereo partly specified) [valganciclovir hydrochloride],107,107,107,121,108,110,114,115
C[C@H](N[C@@H](CCc1ccccc1)C(=O)O)C(=O)N1CCC[C@H]1C(=O)O [Enalaprilat dihydrate],104,106,102,110,104,99,107,109
CN(Cc1cc(Br)cc(Br)c1N)C1CCCCC1 [Bromhexine HCl],97.5,96.2,99.9,102,104,108,98.4,108
CCCc1nc(C(C)(C)O)c(C(=O)OCc2oc(=O)oc2C)n1Cc1ccc(-c2ccccc2-c2nnn[nH]2)cc1 [Olmesartan medoxomil],93.8,99.2,94.7,105,97,98.2,96.7,95.7
CC(=O)OCC(CCn1cnc2cnc(N)nc21)COC(C)=O [Famciclovir],101,104,100,113,106,106,105,121
N=C(N)Nc1ccc(C(=O)Oc2ccc3cc(C(=N)N)ccc3c2)cc1 [Nafamostat mesylate],103,104,108,105,105,110,111,107
CCCCc1nc(Cl)c(CO)n1Cc1ccc(-c2ccccc2-c2nnn[nH]2)cc1 [Losartan potassium],111,107,114,108,103,108,108,110
CCCCN(CCCC)CCCOC(=O)c1ccc(N)cc1 [Butacaine],103,101,106,106,103,92.7,102,104
CC(=O)OCC(=O)[C@@]12N=C(C)O[C@@H]1C[C@H]1[C@@H]3CCC4=CC(=O)C=C[C@]4(C)[C@H]3[C@@H](O)C[C@@]12C [Deflazacort],90.6,90.3,97.1,77.3,89.6,92.4,95.6,99.2
COC(c1ccccc1)(c1ccccc1)[C@H](Oc1nc(C)cc(C)n1)C(=O)O [Ambrisentan],105,97.3,109,105,95.1,94,102,99.8
C[C@@H](NCCCc1cccc(C(F)(F)F)c1)c1cccc2ccccc12,102,102,105,102,95.2,95.9,109,106
COc1ccc(CNc2nc(N3CCC[C@H]3CO)ncc2C(=O)NCc2ncccn2)cc1Cl [Avanafil],91.6,99.7,97.5,103,101,102,97.1,107
CC1(C)S[C@@H]2[C@H](NC(=O)[C@H](N)c3ccc(O)cc3)C(=O)N2[C@H]1C(=O)O [Amoxicillin],104,103,111,114,104,100,106,108
COc1nc(N)nc2c1ncn2[C@@H]1O[C@H](CO)[C@@H](O)[C@@H]1O [Nelarabine],113,114,112,112,111,112,108,111
CC(C)(Sc1cc(C(C)(C)C)c(O)c(C(C)(C)C)c1)Sc1cc(C(C)(C)C)c(O)c(C(C)(C)C)c1 [Probucol],108,105,104,110,106,103,105,112
C[C@H]1c2cccc(O)c2C(=O)C2=C(O)[C@]3(O)C(=O)C(C(N)=O)=C(O)[C@@H](N(C)C)[C@@H]3[C@@H](O)[C@@H]21 [Doxycycline HCl],102,104,105,107,105,106,95.6,92.9
O=C(c1cc(Cc2n[nH]c(=O)c3ccccc23)ccc1F)N1CCN(C(=O)C2CC2)CC1 [Olaparib],86.7,84.4,76.2,61.1,79,86.6,70.1,60
O=C(O)CCCN1CCC(O[C@@H](c2ccc(Cl)cc2)c2ccccn2)CC1 [Bepotastine Besilate],112,108,111,120,113,115,115,131
OC(CCN1CCCCC1)(c1ccccc1)C1CC2C=CC1C2 (stereo unspecified) [Biperiden HCl],106,104,93.9,108,106,106,106,100

SMILES,relative cell viability [1],relative cell viability [2],relative cell viability [3],relative cell viability [4],relative cell viability [5],relative cell viability [6],relative cell viability [7],relative cell viability [8]
Nc1[nH]cnc2ncnc1-2 [Adenine hydrochloride],108,105,104,110,100,96.4,103,107
Cc1ccc(NC(=O)c2ccc(CN3CCN(C)CC3)cc2)cc1Nc1nccc(-c2cccnc2)n1 [Imatinib],101,101,110,107,105,100,98.6,111
CCN(CC)C(=O)C1(c2ccccc2)CC1CN (stereo unspecified) [Milnacipran HCl],107,108,105,118,107,101,106,109
Nc1nc(F)nc2c1ncn2[C@@H]1O[C@H](COP(=O)(O)O)[C@@H](O)[C@@H]1O [Fludarabine Phosphate],115,108,119,113,108,115,119,111
O=NN(CCCl)C(=O)NC1CCCCC1 [Lomustine],90.8,100,93.4,66.3,108,96.2,102,67
NCC(=O)CCC(=O)O [5-Aminolevulinic acid hydrochloride],101,104,105,110,99.8,102,100,113
COc1ccc2[nH]c([S@@+]([O-])Cc3ncc(C)c(OC)c3C)nc2c1 [Esomeprazole magnesium],107,113,114,118,104,114,115,119
N=C(N)NCCN1CCCCCCC1 [Guanethidine Sulfate],101,101,96.2,113,103,107,103,116
CN1C(CCl)Nc2cc(Cl)c(S(N)(=O)=O)cc2S1(=O)=O (stereo unspecified) [Methyclothiazide],106,98.5,105,110,108,106,109,115
NC(CO)C(=O)NNCc1ccc(O)c(O)c1O (stereo unspecified) [Benserazide],107,101,111,110,97.3,104,102,107
CC(C)C(=O)Nc1ccc([N+](=O)[O-])c(C(F)(F)F)c1 [Flutamide],108,102,101,38.7,98.3,101,105,37
CC/C(=C(/CC)c1ccc(O)cc1)c1ccc(O)cc1 [Diethylstilbestrol],105,106,107,109,108,96.7,108,112
COc1cccc2c1C(=O)c1c(O)c3c(c(O)c1C2=O)C[C@@](O)(C(=O)CO)C[C@@H]3O[C@H]1C[C@H](N)[C@H](O)[C@H](C)O1 [Doxorubicin],63.3,44,57.3,16.7,63,55.4,52.4,13.7
CC=CC1=C(C(=O)O)N2C(=O)[C@@H](NC(=O)[C@H](N)c3ccc(O)cc3)[C@H]2SC1 [Cefprozil hydrate],95.4,104,105,104,102,103,100,107
Cc1cccc(C)c1NC(=O)C1CCCCN1C (stereo unspecified) [Mepivacaine HCl],102,99.8,121,105,102,110,111,111
Cc1c(O)c(=O)ccn1C [Deferiprone],108,102,102,112,100,102,107,111
N[C@@H](Cc1cc(I)c(Oc2cc(I)c(O)c(I)c2)c(I)c1)C(=O)O [L-Thyroxine],98.5,101,99.6,110,108,101,99.3,109
CC(C)NCC(O)c1ccc(NS(C)(=O)=O)cc1 (stereo unspecified) [Sotalol],100,98.9,93,99.8,96.9,94.1,98.4,104
